Test results reported in PubChem BioAssay (NCI).
About 79,000 compounds went through this panel and 15% of them were active in at least one assay; those are over-represented in the sample as a whole. Active and inactive are the calls of the source. Cut-off read from the data, not from the text of the source: active = growth inhibition above about 70%; inactive = the rest.

Experiments:
[1] = NCI Yeast Anticancer Drug Screen. Data for the mlh1 strain (AID 171);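 note: 0% = growth of vehicle-treated control cultures of the same strain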; details: S. cerevisiae mlh1 strain growth inhibition, stronger effect = higher value
Procedure, shortened: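 Growth of the mutant yeast strain after compound exposure, expressed as inhibition relative to vehicle-only controls.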

[2] = NCI Yeast Anticancer Drug Screen. Data for the sgs1 strain (AID 173);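 note: 0% = growth of vehicle-only control cultures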; details: S. cerevisiae sgs1 mutant, stronger effect = higher value
Procedure, shortened: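 Growth of a yeast strain bearing a defined genetic alteration is measured after compound treatment. Inhibition is expressed relative to vehicle-only controls.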

[3] = NCI Yeast Anticancer Drug Screen. Data for the rad18 strain (AID 177); details: S. cerevisiae rad18 mutant growth inhibition, stronger effect = higher value
Procedure, shortened: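 Growth of the mutant yeast strain after compound exposure, normalised to vehicle-only cultures.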

[4] = NCI Yeast Anticancer Drug Screen. Data for the rad52 strain (AID 147);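 note: 0% = growth of vehicle-treated control cultures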; details: S. cerevisiae rad52 mutant growth inhibition, stronger effect = higher value
Procedure, shortened: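 Compounds are applied to a genetically defined yeast strain lacking normal DNA damage repair, and inhibition of growth is expressed relative to cultures given vehicle only.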

[5] = NCI Yeast Anticancer Drug Screen. Data for the wt1 strain (AID 149);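 note: 0% = growth of vehicle-treated wt1 cultures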; details: S. cerevisiae wt1 strain (SPY 50644) growth inhibition, stronger effect = higher value
Procedure, shortened: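 Growth inhibition read against vehicle controls after compound exposure of the wt1 yeast strain.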

[6] = NCI Yeast Anticancer Drug Screen. Data for the rad50EPP+ strain (AID 151);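 note: 0% = growth of vehicle-treated control cultures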; details: S. cerevisiae rad50 mutant strain, stronger effect = higher value
Procedure, shortened: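 Compounds were applied to the rad50EPP+ yeast strain, which bears a defined DNA repair alteration, and growth inhibition was determined relative to vehicle-treated cultures.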

[7] = NCI Yeast Anticancer Drug Screen. Data for the rad50 strain (AID 155);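 note: 0% = growth of vehicle-only cultures of the same strain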; details: S. cerevisiae rad50 strain growth inhibition, stronger effect = higher value
Procedure, shortened: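 Readout: growth inhibition relative to vehicle-treated cultures. Compound exposure was carried out in a genetically defined yeast strain deficient in DNA damage repair.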

[8] = NCI Yeast Anticancer Drug Screen. Data for the mec2-1 strain (AID 157); details: S. cerevisiae mec2-1 strain, stronger effect = higher value
Procedure, shortened: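 Strain: mec2-1 (DNA repair/cell cycle alteration). Compound exposure, then growth measured; inhibition expressed relative to vehicle.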

[9] = NCI Yeast Anticancer Drug Screen. Data for the sgs1 mgt1 strain (AID 161);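 note: 0% = growth of cultures given vehicle only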; details: S. cerevisiae sgs1 mgt1 strain, stronger effect = higher value
Procedure, shortened: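 Genetically altered yeast, compound exposure, growth inhibition relative to vehicle.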

[10] = NCI Yeast Anticancer Drug Screen. Data for the CLN2oe strain (AID 163);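 note: 0% = growth of vehicle-only control cultures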; details: S. cerevisiae CLN2oe strain, stronger effect = higher value
Procedure, shortened: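 Growth of a genetically modified yeast strain is measured after compound exposure and compared with cultures given vehicle alone.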

[11] = NCI Yeast Anticancer Drug Screen. Data for the cln2 rad14 strain (AID 165);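 note: 0% = growth equal to vehicle treated cultures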; details: S. cerevisiae cln2 rad14 strain, stronger effect = higher value
Procedure, shortened: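 Compounds are applied to the cln2 rad14 yeast strain, and growth is then compared with that of vehicle-treated cultures to give inhibition.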

[12] = NCI Yeast Anticancer Drug Screen. Data for the bub3 strain (AID 167); details: S. cerevisiae bub3 mutant strain, stronger effect = higher value
Procedure, shortened: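 Readout: yeast growth inhibition, expressed relative to vehicle-only wells. The test organism is a mutant strain from a panel with lesions in DNA repair or checkpoint genes.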

[13] = NCI Yeast Anticancer Drug Screen. Data for the wt2 strain (AID 169);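 note: 0% = growth of vehicle-treated yeast cultures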; details: S. cerevisiae wt2 strain growth inhibition, stronger effect = higher value
Procedure, shortened: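 This strain belongs to a panel of yeast strains with defined genetic alterations in DNA damage repair or cell cycle control. Compounds are applied, and growth inhibition is measured against vehicle-treated cultures.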

[14] = NCI Yeast Anticancer Drug Screen. Data for the mlh1 rad18 strain (AID 175); details: S. cerevisiae mlh1 rad18 strain growth inhibition, stronger effect = higher value
Procedure, shortened: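 Read-out is yeast growth inhibition, calculated against vehicle-only controls. The compound was applied to a strain engineered with DNA damage repair alterations.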

[15] = at 5.0 µM (retest, dose inferred, filed as 0.5)
[16] = at 50.0 µM (retest, dose inferred, filed as 5.0)

Measured: growth inhibition

Clc1c(Cl)c(Cl)c2n[nH]nc2c1Cl
active: [1]; at 100.0 µM 75% | [2]; at 100.0 µM 91%
inactive: [1]; at 33.0 µM 14% | [2]; at 1.2 µM -40% | [2]; at 3.7 µM -26% | [2]; at 11.0 µM -12% | [2]; at 33.0 µM 30% | [3]; at 1.2 µM -29% | [3]; at 3.7 µM -38% | [3]; at 11.0 µM -25% | [3]; at 33.0 µM 4% | [3]; at 100.0 µM 57%

O=C1C=CC(=Nc2ccccc2)c2ccccc21
inactive: [4]; at 1.2 µM 1% | [4]; at 3.7 µM 5% | [4]; at 11.0 µM 20% | [4]; at 33.0 µM 55% | [5]; at 1.2 µM 8% | [5]; at 3.7 µM 12% | [5]; at 11.0 µM 21% | [5]; at 33.0 µM 38% | [5]; at 100.0 µM 45% | [6]; at 1.2 µM 3% | [6]; at 3.7 µM 8% | [6]; at 11.0 µM 28% | [6]; at 33.0 µM 53% | [7]; at 1.2 µM 3% | [7]; at 3.7 µM 15% | [7]; [15] -8% | [7]; at 11.0 µM 65% | [7]; at 50.0 µM 37.9% | [8]; at 1.2 µM 5% | [8]; at 3.7 µM 10% | [8]; [15] 22% | [8]; at 11.0 µM 19% | [8]; at 33.0 µM 28% | [8]; [16] 43% | [8]; at 50.0 µM 45.3% | [8]; at 100.0 µM 44% | [9]; [15] 30% | [9]; [16] 60% | [9]; at 50.0 µM 31.6% | [10]; at 1.2 µM -2% | [10]; at 3.7 µM -4% | [10]; at 11.0 µM 6% | [10]; at 33.0 µM 43% | [10]; at 100.0 µM 39% | [11]; [15] -17% | [11]; [16] 32% | [11]; at 50.0 µM 24.6% | [12]; at 1.2 µM 12% | [12]; at 3.7 µM 37% | [12]; [15] 65% | [12]; at 11.0 µM 62% | [13]; at 1.2 µM 8% | [13]; at 3.7 µM 17% | [13]; at 11.0 µM 35% | [13]; at 33.0 µM 54% | [13]; at 100.0 µM 69% | [1]; at 1.2 µM 3% | [1]; at 3.7 µM 5% | [1]; at 11.0 µM 20% | [1]; at 33.0 µM 67% | [2]; at 1.2 µM 5% | [2]; at 3.7 µM 12% | [2]; at 11.0 µM 29% | [2]; at 33.0 µM 60% | [14]; [15] 27% | [14]; at 50.0 µM 36.5% | [3]; at 1.2 µM 2% | [3]; at 3.7 µM 6% | [3]; at 11.0 µM 37%
active: [4]; at 100.0 µM 77% | [6]; at 100.0 µM 70% | [7]; at 33.0 µM 88% | [7]; [16] 70% | [7]; at 100.0 µM 85% | [12]; at 33.0 µM 84% | [12]; [16] 94% | [12]; at 50.0 µM 82.3% | [12]; at 100.0 µM 88% | [1]; at 100.0 µM 82% | [2]; at 100.0 µM 76% | [14]; [16] 87% | [3]; at 33.0 µM 84% | [3]; at 100.0 µM 80%

N#CSC1CCCCNC1=O (stereo not drawn)
active: [4]; at 33.0 µM 83% | [4]; at 100.0 µM 98% | [5]; at 100.0 µM 93% | [6]; at 33.0 µM 70% | [6]; at 100.0 µM 85% | [7]; at 33.0 µM 86% | [7]; at 100.0 µM 98% | [8]; at 50.0 µM 78.3% | [8]; at 100.0 µM 94% | [10]; at 100.0 µM 96% | [12]; at 50.0 µM 79.7% | [12]; at 100.0 µM 97% | [13]; at 100.0 µM 98% | [1]; at 100.0 µM 98% | [2]; at 33.0 µM 89% | [2]; at 100.0 µM 99% | [14]; at 50.0 µM 95.9% | [3]; at 11.0 µM 82% | [3]; at 33.0 µM 94% | [3]; at 100.0 µM 98%
inactive: [4]; at 1.2 µM 2% | [4]; at 3.7 µM 10% | [4]; at 11.0 µM 32% | [5]; at 1.2 µM -3% | [5]; at 3.7 µM -3% | [5]; at 11.0 µM 9% | [5]; at 33.0 µM 46% | [6]; at 1.2 µM 6% | [6]; at 3.7 µM 18% | [6]; at 11.0 µM 42% | [7]; at 1.2 µM 0% | [7]; at 3.7 µM 3% | [7]; [15] -150% | [7]; at 11.0 µM 36% | [7]; [16] 26% | [7]; at 50.0 µM 54.2% | [8]; at 1.2 µM 4% | [8]; at 3.7 µM 3% | [8]; [15] -47% | [8]; at 11.0 µM 25% | [8]; at 33.0 µM 51% | [8]; [16] 3% | [9]; [15] -59% | [9]; [16] 35% | [9]; at 50.0 µM 50% | [10]; at 1.2 µM -4% | [10]; at 3.7 µM -4% | [10]; at 11.0 µM 21% | [10]; at 33.0 µM 44% | [11]; [15] -58% | [11]; [16] -13% | [11]; at 50.0 µM 52.5% | [12]; at 1.2 µM -4% | [12]; at 3.7 µM 4% | [12]; [15] -66% | [12]; at 11.0 µM 36% | [12]; at 33.0 µM 60% | [12]; [16] 2% | [13]; at 1.2 µM 0% | [13]; at 3.7 µM -1% | [13]; at 11.0 µM 10% | [13]; at 33.0 µM 49% | [1]; at 1.2 µM 7% | [1]; at 3.7 µM -4% | [1]; at 11.0 µM 26% | [1]; at 33.0 µM 56% | [2]; at 1.2 µM 1% | [2]; at 3.7 µM 5% | [2]; at 11.0 µM 57% | [14]; [15] -126% | [14]; [16] 58% | [3]; at 1.2 µM 12% | [3]; at 3.7 µM 33%
